Consider one compound from ChEMBL document CHEMBL1961873, “Compounds: GSK PKIS; Assays: Nanosyn kinase panel” (2012).

Several values for one entry are separate records, joined by “and”; a condition that tells them apart may be missing. Identical values can stand only once.

Assay [1] deals with Sphingosine kinase 1 (Homo sapiens) (UniProt Q9NYA1). Particulars: at 1 µM.
Assay [2] has as its target T1, Sphingosine kinase 2 (Homo sapiens) (UniProt Q9NRA0).
T1 sequence (whole entry): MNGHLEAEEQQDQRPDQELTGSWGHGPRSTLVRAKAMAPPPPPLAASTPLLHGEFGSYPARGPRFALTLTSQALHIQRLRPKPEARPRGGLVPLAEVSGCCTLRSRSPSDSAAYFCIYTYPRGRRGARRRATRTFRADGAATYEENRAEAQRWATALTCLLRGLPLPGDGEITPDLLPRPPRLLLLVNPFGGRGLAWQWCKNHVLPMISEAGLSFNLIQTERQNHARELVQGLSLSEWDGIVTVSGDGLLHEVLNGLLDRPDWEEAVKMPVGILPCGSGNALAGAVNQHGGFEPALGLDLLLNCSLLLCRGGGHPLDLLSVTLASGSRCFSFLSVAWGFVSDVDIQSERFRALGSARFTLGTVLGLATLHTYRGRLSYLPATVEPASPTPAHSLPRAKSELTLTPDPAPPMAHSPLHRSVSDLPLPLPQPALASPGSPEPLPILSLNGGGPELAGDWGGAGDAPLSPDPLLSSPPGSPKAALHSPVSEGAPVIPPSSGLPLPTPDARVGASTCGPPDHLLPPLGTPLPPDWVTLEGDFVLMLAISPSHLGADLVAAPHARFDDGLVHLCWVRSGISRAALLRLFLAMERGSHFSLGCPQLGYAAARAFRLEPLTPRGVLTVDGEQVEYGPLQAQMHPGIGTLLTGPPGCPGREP
Particulars: at 0.1 µM.

In assay [3] the target is T1, Sphingosine kinase 2 (Homo sapiens). Particulars: at 1 µM.
Assay [4] addresses Casein kinase II subunit alpha (Homo sapiens) (UniProt P68400). Particulars: at 0.1 µM.
For assay [5] the target is unchanged. Particulars: at 1 µM.
The target in assay [6] is T2, Inhibitor of nuclear factor kappa-B kinase subunit alpha (Homo sapiens) (UniProt O15111).
T2 sequence (whole entry): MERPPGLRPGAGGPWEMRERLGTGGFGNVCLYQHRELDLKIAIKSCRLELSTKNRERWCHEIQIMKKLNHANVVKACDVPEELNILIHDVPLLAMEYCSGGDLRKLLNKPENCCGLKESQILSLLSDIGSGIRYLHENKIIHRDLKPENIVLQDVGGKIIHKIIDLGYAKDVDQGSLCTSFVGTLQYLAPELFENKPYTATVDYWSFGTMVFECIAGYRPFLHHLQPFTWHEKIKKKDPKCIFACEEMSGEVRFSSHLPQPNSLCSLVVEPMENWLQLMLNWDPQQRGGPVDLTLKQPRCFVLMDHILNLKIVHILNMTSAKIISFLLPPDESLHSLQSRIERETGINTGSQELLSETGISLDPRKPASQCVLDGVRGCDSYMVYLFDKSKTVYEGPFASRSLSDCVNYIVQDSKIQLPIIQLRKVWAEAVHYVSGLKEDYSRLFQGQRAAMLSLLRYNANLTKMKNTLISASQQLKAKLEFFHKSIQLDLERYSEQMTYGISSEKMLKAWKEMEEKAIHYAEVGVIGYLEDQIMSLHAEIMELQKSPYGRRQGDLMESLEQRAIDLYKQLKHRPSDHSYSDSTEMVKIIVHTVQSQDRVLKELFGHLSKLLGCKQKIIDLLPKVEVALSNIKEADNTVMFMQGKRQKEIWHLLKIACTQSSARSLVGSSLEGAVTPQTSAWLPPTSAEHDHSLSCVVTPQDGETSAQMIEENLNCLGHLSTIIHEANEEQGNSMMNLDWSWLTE
The note with it: at 0.1 µM.

Assay [7] has as its target T2, Inhibitor of nuclear factor kappa-B kinase subunit alpha (Homo sapiens). The note with it: at 1 µM.
Assay [8] has as its target T3, Inhibitor of nuclear factor kappa-B kinase subunit beta (Homo sapiens) (UniProt O14920).
T3 sequence (whole entry): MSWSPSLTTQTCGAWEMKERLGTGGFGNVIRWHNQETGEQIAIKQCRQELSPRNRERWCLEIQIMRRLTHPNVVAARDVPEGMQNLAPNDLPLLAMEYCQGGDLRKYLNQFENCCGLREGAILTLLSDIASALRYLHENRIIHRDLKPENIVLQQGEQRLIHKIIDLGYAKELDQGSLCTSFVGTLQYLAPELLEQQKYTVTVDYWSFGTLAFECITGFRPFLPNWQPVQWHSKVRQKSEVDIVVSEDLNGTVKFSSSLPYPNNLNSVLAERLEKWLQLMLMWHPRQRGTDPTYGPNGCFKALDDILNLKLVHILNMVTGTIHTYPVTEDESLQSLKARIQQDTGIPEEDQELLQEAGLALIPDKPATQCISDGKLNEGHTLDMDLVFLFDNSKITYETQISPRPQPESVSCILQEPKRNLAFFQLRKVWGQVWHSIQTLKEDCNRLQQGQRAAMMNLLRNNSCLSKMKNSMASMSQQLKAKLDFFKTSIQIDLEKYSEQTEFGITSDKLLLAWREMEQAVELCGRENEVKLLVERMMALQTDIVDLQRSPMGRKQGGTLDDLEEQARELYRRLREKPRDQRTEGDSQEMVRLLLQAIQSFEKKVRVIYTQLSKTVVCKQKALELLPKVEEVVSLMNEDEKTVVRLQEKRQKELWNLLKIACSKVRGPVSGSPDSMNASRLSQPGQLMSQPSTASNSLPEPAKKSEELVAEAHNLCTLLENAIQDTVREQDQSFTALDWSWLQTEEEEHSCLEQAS
The note with it: at 0.1 µM.

For assay [9], the target named is T3, Inhibitor of nuclear factor kappa-B kinase subunit beta (Homo sapiens). Particulars: at 1 µM.
In assay [10] the target is T4, Inhibitor of nuclear factor kappa-B kinase subunit epsilon (Homo sapiens) (UniProt Q14164).
T4 sequence (whole entry): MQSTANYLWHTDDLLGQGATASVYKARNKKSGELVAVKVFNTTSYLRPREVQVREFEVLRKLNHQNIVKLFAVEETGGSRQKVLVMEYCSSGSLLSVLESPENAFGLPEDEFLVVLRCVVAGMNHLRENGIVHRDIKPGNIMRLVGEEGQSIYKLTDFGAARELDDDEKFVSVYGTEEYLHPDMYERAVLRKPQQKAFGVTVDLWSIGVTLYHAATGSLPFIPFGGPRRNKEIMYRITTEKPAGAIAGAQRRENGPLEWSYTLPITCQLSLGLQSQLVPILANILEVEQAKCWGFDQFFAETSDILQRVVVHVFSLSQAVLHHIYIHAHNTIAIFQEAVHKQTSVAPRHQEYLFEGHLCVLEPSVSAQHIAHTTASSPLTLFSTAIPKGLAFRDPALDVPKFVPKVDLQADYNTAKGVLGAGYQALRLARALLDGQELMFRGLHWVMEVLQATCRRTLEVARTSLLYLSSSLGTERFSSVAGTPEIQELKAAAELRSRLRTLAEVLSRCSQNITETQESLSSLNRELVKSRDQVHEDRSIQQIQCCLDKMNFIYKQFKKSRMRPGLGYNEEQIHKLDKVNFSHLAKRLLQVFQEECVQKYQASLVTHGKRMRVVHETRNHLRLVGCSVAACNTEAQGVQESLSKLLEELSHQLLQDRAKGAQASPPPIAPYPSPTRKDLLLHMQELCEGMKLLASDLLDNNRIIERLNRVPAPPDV
The note with it: at 0.1 µM.

Assay [11] deals with T4, Inhibitor of nuclear factor kappa-B kinase subunit epsilon (Homo sapiens). The note with it: at 1 µM.
For assay [12], the target named is T5, Serine/threonine-protein kinase Nek1 (Homo sapiens) (UniProt Q96PY6).
T5 sequence (whole entry): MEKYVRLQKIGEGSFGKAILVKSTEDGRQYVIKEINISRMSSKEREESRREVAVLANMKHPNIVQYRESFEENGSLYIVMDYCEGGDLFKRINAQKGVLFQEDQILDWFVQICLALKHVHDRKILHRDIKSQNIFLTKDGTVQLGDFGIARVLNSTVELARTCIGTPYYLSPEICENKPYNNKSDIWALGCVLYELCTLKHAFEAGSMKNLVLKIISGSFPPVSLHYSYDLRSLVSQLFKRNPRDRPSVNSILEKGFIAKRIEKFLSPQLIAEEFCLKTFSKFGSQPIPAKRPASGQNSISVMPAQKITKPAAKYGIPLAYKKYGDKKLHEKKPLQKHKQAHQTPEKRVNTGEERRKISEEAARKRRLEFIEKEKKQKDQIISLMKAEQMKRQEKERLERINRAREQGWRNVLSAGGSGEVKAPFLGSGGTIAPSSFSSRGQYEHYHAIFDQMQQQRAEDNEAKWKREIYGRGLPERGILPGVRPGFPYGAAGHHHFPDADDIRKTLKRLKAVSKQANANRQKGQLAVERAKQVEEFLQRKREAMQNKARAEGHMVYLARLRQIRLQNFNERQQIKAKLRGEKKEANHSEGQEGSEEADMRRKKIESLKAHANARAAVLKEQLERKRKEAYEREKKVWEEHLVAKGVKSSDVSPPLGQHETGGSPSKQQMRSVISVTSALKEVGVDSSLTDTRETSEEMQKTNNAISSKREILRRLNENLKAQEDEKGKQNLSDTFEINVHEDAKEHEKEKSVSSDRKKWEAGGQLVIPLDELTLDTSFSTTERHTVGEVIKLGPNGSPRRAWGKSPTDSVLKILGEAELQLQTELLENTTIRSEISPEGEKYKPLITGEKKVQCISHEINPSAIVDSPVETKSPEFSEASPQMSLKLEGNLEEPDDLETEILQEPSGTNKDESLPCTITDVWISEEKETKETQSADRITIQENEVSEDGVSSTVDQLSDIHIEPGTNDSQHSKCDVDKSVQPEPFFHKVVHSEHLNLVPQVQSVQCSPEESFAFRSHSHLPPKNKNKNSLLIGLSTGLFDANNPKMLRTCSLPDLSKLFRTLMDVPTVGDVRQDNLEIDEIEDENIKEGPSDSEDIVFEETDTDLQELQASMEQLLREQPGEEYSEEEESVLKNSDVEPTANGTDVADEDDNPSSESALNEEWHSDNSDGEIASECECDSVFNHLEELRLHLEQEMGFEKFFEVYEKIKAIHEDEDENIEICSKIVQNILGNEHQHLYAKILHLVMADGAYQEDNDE
Particulars: at 0.1 µM.

In assay [13] the target is T5, Serine/threonine-protein kinase Nek1 (Homo sapiens). Particulars: at 1 µM.
Assay [14] has as its target T6, Serine/threonine-protein kinase Nek2 (Homo sapiens) (UniProt P51955).
T6 sequence (whole entry): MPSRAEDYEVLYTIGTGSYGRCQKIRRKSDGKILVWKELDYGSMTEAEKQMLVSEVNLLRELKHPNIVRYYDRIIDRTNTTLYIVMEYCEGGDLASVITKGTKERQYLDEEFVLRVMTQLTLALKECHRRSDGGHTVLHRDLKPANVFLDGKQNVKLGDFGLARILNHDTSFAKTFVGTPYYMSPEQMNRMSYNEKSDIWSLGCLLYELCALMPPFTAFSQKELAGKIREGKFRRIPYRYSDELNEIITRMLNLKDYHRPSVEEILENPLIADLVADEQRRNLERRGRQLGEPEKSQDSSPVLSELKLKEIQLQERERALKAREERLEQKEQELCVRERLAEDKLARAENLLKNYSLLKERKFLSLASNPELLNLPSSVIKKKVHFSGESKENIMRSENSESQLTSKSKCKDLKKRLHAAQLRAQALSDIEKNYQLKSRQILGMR
Particulars: at 0.1 µM.

For assay [15], the target named is T6, Serine/threonine-protein kinase Nek2 (Homo sapiens). Particulars: at 1 µM.
Assay [16] deals with Serine/threonine-protein kinase Nek6 (Homo sapiens) (UniProt Q9HC98). The note with it: at 0.1 µM.
Sequence of Serine/threonine-protein kinase Nek6 (Homo sapiens) (Q9HC98 whole entry): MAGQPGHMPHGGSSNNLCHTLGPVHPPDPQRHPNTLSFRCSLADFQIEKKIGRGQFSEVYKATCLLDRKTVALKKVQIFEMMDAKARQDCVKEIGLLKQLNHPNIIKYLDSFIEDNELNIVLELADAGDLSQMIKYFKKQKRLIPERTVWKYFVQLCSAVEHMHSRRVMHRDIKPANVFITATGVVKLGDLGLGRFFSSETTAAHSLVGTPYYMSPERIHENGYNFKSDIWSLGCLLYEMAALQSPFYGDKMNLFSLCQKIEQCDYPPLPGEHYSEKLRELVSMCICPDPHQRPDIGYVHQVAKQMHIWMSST
Assay [17] shares this target. Particulars: at 1 µM.
Assay [18] addresses Serine/threonine-protein kinase Nek7 (Homo sapiens) (UniProt Q8TDX7). The note with it: at 0.1 µM.
Assay [19] shares this target. Particulars: at 1 µM.
Assay [20] has as its target T7, Serine/threonine-protein kinase Nek9 (Homo sapiens) (UniProt Q8TD19).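 Further: reported value is the mean percent inhibition of NEK9.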
T7 sequence (whole entry): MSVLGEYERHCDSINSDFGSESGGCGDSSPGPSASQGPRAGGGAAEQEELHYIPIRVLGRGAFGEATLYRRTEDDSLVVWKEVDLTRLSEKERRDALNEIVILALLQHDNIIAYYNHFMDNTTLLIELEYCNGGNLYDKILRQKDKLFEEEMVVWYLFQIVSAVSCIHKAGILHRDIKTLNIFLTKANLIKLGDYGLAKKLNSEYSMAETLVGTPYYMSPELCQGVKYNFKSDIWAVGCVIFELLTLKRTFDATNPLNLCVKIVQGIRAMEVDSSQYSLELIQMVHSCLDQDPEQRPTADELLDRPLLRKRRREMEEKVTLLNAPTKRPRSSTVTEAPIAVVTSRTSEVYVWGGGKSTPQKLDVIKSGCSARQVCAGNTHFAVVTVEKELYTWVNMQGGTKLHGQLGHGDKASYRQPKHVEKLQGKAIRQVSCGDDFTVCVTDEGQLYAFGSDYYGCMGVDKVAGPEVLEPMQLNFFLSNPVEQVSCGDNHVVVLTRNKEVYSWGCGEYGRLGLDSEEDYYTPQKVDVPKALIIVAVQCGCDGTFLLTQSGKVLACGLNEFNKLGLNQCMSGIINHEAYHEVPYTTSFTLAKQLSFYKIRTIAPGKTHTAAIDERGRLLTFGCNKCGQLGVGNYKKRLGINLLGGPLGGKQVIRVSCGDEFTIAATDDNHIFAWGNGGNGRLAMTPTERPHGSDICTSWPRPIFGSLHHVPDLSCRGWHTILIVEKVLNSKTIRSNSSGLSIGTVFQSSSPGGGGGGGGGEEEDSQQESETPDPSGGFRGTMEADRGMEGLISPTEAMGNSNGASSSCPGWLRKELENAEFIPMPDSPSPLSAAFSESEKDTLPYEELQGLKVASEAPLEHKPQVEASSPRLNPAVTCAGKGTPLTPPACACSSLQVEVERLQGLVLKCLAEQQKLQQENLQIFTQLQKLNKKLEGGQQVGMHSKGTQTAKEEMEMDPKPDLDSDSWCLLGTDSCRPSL
The note with it: at 0.1 µM.

Sequence of Serine/threonine-protein kinase Nek7 (Homo sapiens) (Q8TDX7 whole entry, looked up): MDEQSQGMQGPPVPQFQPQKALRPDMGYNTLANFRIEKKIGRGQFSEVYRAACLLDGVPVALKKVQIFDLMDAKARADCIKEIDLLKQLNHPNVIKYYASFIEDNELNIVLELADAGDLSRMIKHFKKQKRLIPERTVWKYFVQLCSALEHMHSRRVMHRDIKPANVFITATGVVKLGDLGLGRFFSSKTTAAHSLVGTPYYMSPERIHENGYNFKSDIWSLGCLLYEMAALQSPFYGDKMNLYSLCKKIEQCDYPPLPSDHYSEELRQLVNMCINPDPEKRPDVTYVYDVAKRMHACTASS
Sequence of Casein kinase II subunit alpha (Homo sapiens) (P68400 whole entry, looked up): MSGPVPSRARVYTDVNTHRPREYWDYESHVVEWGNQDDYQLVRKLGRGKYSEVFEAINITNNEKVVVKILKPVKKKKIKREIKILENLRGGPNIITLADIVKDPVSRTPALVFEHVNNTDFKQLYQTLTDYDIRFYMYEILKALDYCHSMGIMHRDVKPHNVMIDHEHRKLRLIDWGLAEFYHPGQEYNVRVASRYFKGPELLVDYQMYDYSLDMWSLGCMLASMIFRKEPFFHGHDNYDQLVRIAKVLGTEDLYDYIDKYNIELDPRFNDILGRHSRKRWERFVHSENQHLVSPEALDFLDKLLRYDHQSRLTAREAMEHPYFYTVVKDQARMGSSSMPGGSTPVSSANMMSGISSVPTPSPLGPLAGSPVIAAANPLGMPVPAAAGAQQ
Sequence of Sphingosine kinase 1 (Homo sapiens) (Q9NYA1 whole entry): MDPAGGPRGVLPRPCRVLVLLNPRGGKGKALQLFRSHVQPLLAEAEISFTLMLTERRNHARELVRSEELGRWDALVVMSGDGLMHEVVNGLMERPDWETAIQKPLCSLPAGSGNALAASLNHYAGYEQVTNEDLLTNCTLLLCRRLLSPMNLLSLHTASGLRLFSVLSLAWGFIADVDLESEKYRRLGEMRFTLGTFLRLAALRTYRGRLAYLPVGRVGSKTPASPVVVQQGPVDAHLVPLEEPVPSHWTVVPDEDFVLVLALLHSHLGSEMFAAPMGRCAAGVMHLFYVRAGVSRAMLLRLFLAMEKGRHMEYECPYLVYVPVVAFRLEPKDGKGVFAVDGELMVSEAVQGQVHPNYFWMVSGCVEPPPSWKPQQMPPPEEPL

Turning to `Nc1nccc(-c2c(-c3ccc(F)cc3)ncn2C2CCNCC2)n1`, the inhibition in assay [1] was 5.1% and -0.03%; in assay [2], 0.57% and 0.62%; in assay [3], 1.73% and 0.57%; in assay [4] it was 0.26% and 2.91%; in assay [5], 18% and 2.93%; in [6] it was 5.16% and -0.81%. The inhibition is 8.44% and 4.4% in assay [7]; -3.54% and 0.6% in assay [8]; -2.15% and 0.23% in assay [9]; -4.18% and 0.25% in [10]; -3.35% and 1.18% in assay [11]; -2.75% and -0.7% in assay [12]. Further, the inhibition in assay [13] is 0.36% and 1.29%; in [14], -3.4% and 0.5%; in [15], -4.07% and 0.05%; in [16], -2.7% and -2.19%; in [17] it was -2.93% and 2.63%; in assay [18] it was -2.09% and 0.15%. The inhibition was -4.78% and 0.13% in assay [19]; 0.73% and -1.84% in [20].

One may read the inhibition as the relative decrease from the control value, in per cent.
